Data as given in the supplement of paper PMC6279402.
± gives the standard deviation of the averaged measurements.

System: A549
Assay: relative viability (normalised to negative control = 1, bortezomib = 0) (fraction); higher = less cytotoxic
Conditions: inflammatory serum-free RHB-A with cytokines + LPS, 5 d + 24 h CellTiter-Blue
Experimental: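 A549 KRAS-mutant NSCLC cells, pre-treated 5 µM GSK126 or vehicle (DMSO), were seeded at 250 cells/well in 384-well plates in serum-free RHB-A medium with inflammatory cytokines/LPS and treated with Selleck kinase inhibitor and NCI oncology compounds at 30 or 300 nM in triplicate, refreshed at 48 h. Viability was read by CellTiter-Blue after 5 d plus 24 h and normalised per plate with cellHTS2 (mean of bortezomib positive control = 0, mean of negative control = 1).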

[1] = compound 30 nM, GSK126 pretreatment: 5 uM GSK126
[2] = compound 30 nM, GSK126 pretreatment: none (vehicle)
[3] = compound 300 nM, GSK126 pretreatment: 5 uM GSK126
[4] = compound 300 nM, GSK126 pretreatment: none (vehicle)

Row | Compound | relative viability [1] | relative viability [2] | relative viability [3] | relative viability [4]
1 | NCCCNCCSP(=O)(O)O [Amifostine] | 0.96 ± 0.16 | 0.908 ± 0.078 | 0.964 ± 0.12 | 0.96 ± 0.078
2 | O=C(O)CCCc1ccc(N(CCCl)CCCl)cc1 [Chlorambucil] | 0.933 ± 0.1 | 0.844 ± 0.11 | 0.836 ± 0.13 | 0.845 ± 0.12
3 | Cc1ccccc1-n1c(Cn2cnc3c(N)ncnc32)nc2cccc(C)c2c1=O | 0.828 ± 0.076 | 0.784 ± 0.083 | 0.79 ± 0.088 | 0.875 ± 0.056
4 | Cc1ccccc1-n1c(Cn2ncc3c(N)ncnc32)nc2cccc(C)c2c1=O | 0.756 ± 0.055 | 0.787 ± 0.046 | 0.689 ± 0.12 | 0.857 ± 0.13
5 | C1CN1c1nc(N2CC2)nc(N2CC2)n1 [Triethylenemelamine] | 0.834 ± 0.081 | 0.834 ± 0.059 | 0.828 ± 0.012 | 0.918 ± 0.042
